Compounds with a hit are over-represented: about 1.6% of the library has one in this group of screens.
KCNQ2 inh – inhibitors of rat KCNQ2 potassium channel; CHO-K1 KCNQ2, FluxOR thallium flux, 20 min; stronger effect = lower value; B-score at 10 µM; actives 1.1% (n = 310,000); AID 2156;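 active = fluorescence ratio B-score at most minus 3 library SDs, with starting brightness B-score within 2 library SDs, cut at about -5.5 in these data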
KCNQ2 enhance – potentiators of rat KCNQ2 potassium channel. O88943. CHO-K1 KCNQ2, FluxOR thallium flux fluorescence; stronger effect = higher value. B-score at 10 µM. actives 0.54% (n = 310,000). AID 2239;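 active = fluorescence ratio B-score at least 3 SD of library B-scores, with initial fluorescence B-score within 3 of them, cut at about 5.3 in these data; same plate scores as AID 2156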;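 also: B-score of peak minus minimum over baseline fluorescence ratio after K+ and Tl+ stimulus; positive B-score means potentiation of KCNQ2 with more thallium influx and brighter signal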
KCNQ2 block conf – confirmation of rat KCNQ2 potassium channel inhibitors; shares compounds with KCNQ2 inh; KCNQ2-expressing cells, thallium flux, inhibition; stronger effect = lower value; activity change, negative = inhibition, % at 10 µM; actives 57% (n = 1,000);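 also: 0% = vehicle wells and values are ratio percent relative to vehicle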
KCNQ1 spec – KCNQ2 inhibitor that also affects human KCNQ1 channel; AID 493026; activity change, negative = inhibition, % at 10 µM; shares compounds with KCNQ2 inh; KCNQ1-expressing cells, FluxOR thallium flux fluorescence; stronger effect = lower value; actives 15% (n = 1,000);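 active = activity change at least 3 SD of negative controls below their mean in both duplicate wells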;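 also: CHO cells stably transfected with KCNQ1 and depolarized by potassium stimulus; peak minus minimum fluorescence over baseline after thallium addition; 0% = vehicle negative control and -100% = blank without thallium stimulus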
CHO Tl ctr – KCNQ2 inhibitor counter-screen hit in parental CHO cells; shares compounds with KCNQ2 inh; thallium flux counter-screen; stronger effect = lower value; activity change, % at 10 µM; actives 14% (n = 1,000);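 also: 0% = vehicle negative controls with stimulus buffer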
KCNQ2 inh confirm – rat KCNQ2 inhibition confirmed by electrophysiology. shares compounds with KCNQ2 inh. KCNQ2-expressing cells, automated patch clamp current. calls only at 10 µM. actives 49% (n = 550). AID 588531
* = called active by the depositor; i = inactive; / = no result given; + = active, no number. Unless noted, no rule for the calls is given here.

SMILES | KCNQ2 inh | KCNQ2 enhance | others
Cc1ccc(-c2nc(C(=O)NCC3CCCO3)cc3c2[nH]c2ccccc23)cc1 (centres undefined) | -11.5* | -11.5 | KCNQ2 block conf=-28.5%*;KCNQ1 spec=i;CHO Tl ctr=i;KCNQ2 inh confirm=i
CC(C)OC(=O)c1c(-c2ccc(C(C)C)cc2)csc1NC(=O)C1CCCO1 (centres undefined) | -7.22* | -7.22 | KCNQ2 block conf=-32.0%*;KCNQ1 spec=i;CHO Tl ctr=i;KCNQ2 inh confirm=i
COc1ccc(/C=N/NC(=O)c2cccnc2)cc1O | -7.25* | -7.25 | KCNQ2 block conf=i;KCNQ1 spec=i;CHO Tl ctr=i
CN1CCN(C(=O)Nc2ccccc2)CC1 | i | 1.02
COc1ccc(-c2[nH]n(-c3ccc([N+](=O)[O-])cc3)c(=O)c2C=NCCN2CCNCC2)cc1 | i | /
CCOn1c(=O)c(-c2ccc(C)cc2)[n+]([O-])c2ccccc21 | i | 0.02
O=C(COc1ccc(Br)cc1)N(Cc1ccccc1)c1ccccn1 | i | /
CN1CCN(c2cc(N3CCc4ccccc4C3)c(F)cc2[N+](=O)[O-])CC1 | -6.85* | -6.85 | KCNQ2 block conf=i;KCNQ1 spec=i;CHO Tl ctr=i
O=C(Nc1nn[nH]n1)c1cc(-c2ccc(Cl)c(Cl)c2Cl)nc2ccccc12 | i | /
Cc1sc2nc(SCc3nc(-c4ccccc4)no3)n(-c3ccccc3)c(=O)c2c1C | -9.03* | -9.03
Cc1cc(=O)n(C)c(=O)n1CCCCCCN1CCCC1 | i | 0.71
CN1CCN(C2Cc3ccccc3Sc3cc(C(F)(F)F)ccc32)CC1 (centres undefined) | -7.38* | -7.38 | KCNQ2 block conf=-39.0%*;KCNQ1 spec=-38.0%*;CHO Tl ctr=-30.0%*;KCNQ2 inh confirm=i
COc1ccc(C2C(C(=O)N3CCOCC3)=C(C)NC3=C2C(=O)CC(C)(C)C3)cc1O (centres undefined) | i | /
CN1/C(=C\C(=O)c2cncc(Br)c2)C(C)(C)c2ccccc21 | -7.99* | -7.99 | KCNQ2 block conf=-39.5%*;KCNQ1 spec=-43.0%*;CHO Tl ctr=-37.0%*;KCNQ2 inh confirm=i
O=C(CN(Cc1ccccc1F)S(=O)(=O)c1ccc(Cl)cc1)NCCC1=CCCCC1 | i | /
CN(/N=C/c1cc(Br)cc(Br)c1O)c1ccccc1 | i | /
COCC(=O)Nc1ccc(C)c(Cl)c1 | i | 2.11
COC(=O)NN1C(=O)C(c2ccccc2)=C(c2ccc(Cl)cc2)C1=O | -8.78* | -8.78 | KCNQ2 block conf=i;KCNQ1 spec=i;CHO Tl ctr=i
N=C1S/C(=C\c2ccco2)C(=O)N1c1ccc2c(c1)OCO2 | i | /
COc1ccc(CCNC(=O)c2cc(-c3ccco3)nc3ccccc23)cc1 | -8.16* | -8.16 | KCNQ2 block conf=-27.0%*;KCNQ1 spec=i;CHO Tl ctr=i;KCNQ2 inh confirm=+
CCc1ccc(-n2cc(-c3ccc(F)cc3)[n+]3c2SCCC3)cc1 | i | /
COC(=O)c1sccc1NC(=O)c1cc(-c2cccc(C)c2)nc2ccccc12 | i | /
Cc1cc(C)c(N=C2CCCN2Cc2ccccc2)c(C#N)c1 | -8.79* | -8.79 | KCNQ2 block conf=-31.5%*;KCNQ1 spec=i;CHO Tl ctr=i;KCNQ2 inh confirm=+
CCn1c(SCC(=O)Nc2cccc(O)c2)nc2c1c(=O)n(C)c(=O)n2C | i | /
Cc1cc(C)n(CC(O)COc2ccc(Cl)cc2Cl)n1 (centres undefined) | i | /
SMILES | KCNQ2 inh | KCNQ2 enhance | others
Cc1ccc(NC(=S)NNC(=O)C2CC2c2ccc(C)cc2)cc1 (centres undefined) | i | /
O=C(c1cc(-c2ccccc2)nc2ccccc12)N1CCCC1 | i | 0.04
CC(=O)c1ccc(N(C(=O)Cc2c[nH]c3ccccc23)C(C(=O)NC2CCCCC2)c2cccs2)cc1 (centres undefined) | i | /
O=C(COC(=O)c1cc(-c2ccco2)nc2ccccc12)NCc1ccccc1 | -6.91* | -6.91 | KCNQ2 block conf=i;KCNQ1 spec=i;CHO Tl ctr=i
COc1cc(-c2nc3cnccn3c2Nc2ccccc2)ccc1O | i | 0.45
COc1ccccc1-n1cnc2c(c1=O)c1nc3ccccc3nc1n2-c1ccc(C)cc1 | i | /
Nc1ncnc2c1cnn2-c1ccccc1 | i | 1.19
Cc1ccc(C(O)(c2ccccc2)c2ccccc2C(C)N(C)C)c(C)c1 (centres undefined) | -8.95* | -8.95 | KCNQ2 block conf=-31.0%*;KCNQ1 spec=i;CHO Tl ctr=i;KCNQ2 inh confirm=+
CNC(=S)N(Cc1ccc(Cl)cc1)Cc1cccs1 | i | 1.07
Cc1ccc(S(=O)c2snnc2C)cc1 (centres undefined) | i | /

Source: PubChem BioAssay
